Measurements: PubChem BioAssay (NCATS)
Records with an inconclusive call do not appear. Activity calls are given as the source filed them. The call rests on the fitted dose curve; in most records, active means well fitted curve in the direction sought with a large enough effect; inconclusive means small, poorly fitted or top-dose-only effect, or another doubt; inactive means no such curve, though single readings can be large; an effect the other way counts as inactive or inconclusive.

How the values were obtained:
[1] = target: ATP-dependent 6-phosphofructokinase (Trypanosoma brucei brucei) (UniProt O15648); experiment: qHTS Assay to Find Inhibitors of T. brucei phosphofructokinase: hit validation (AID 492961);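 further: luminescence reports ADP formed as PFK phosphorylates fructose-6-phosphate with ATP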
How it was run: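 Percent activity derived from corrected luminescence, normalized between 0x and 1x enzyme controls, then fitted to concentration-response curves. Conditions: 1.25 nM PFK, 0.1 mM ATP, 0.5 mM F6P, 45 min RT.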

[2] = target: Luciferin 4-monooxygenase (Photinus pyralis) (UniProt P08659); experiment: Biochemical firefly luciferase enzyme assay for NPC (AID 624030);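 further: purified P. pyralis luciferase at 10 nM with luciferin and ATP substrate; nearly all actives have a fitted effect of over 70% in size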
How it was run: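 Counter-screen for direct inhibition of the luciferase enzyme by approved-drug library compounds, run at 10 nM enzyme in 50 mM Tris acetate (final). Luminescence was read within 5 min of enzyme-buffer addition and normalized to PTC124 versus DMSO (0%).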

[3] = target: Glutathione peroxidase 1 (Homo sapiens) (UniProt P07203); experiment: Primary qHTS Assay for Inhibitors of Recombinant Selenoprotein Glutathione Peroxidase 1 (GPX1) (AID 1845191); further: nearly all actives have a fitted effect of over 65% in size
How it was run: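 Recombinant GPX1 (10 nM final) was preincubated with compound for 30 min at room temperature, then reacted with 1 mM GSH, 0.5 mM CHP, 0.5 mM NADPH and 100 nM glutathione reductase; NADPH fluorescence (340/450 nm) was read at 0 and 15 min.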

[4] = qHTS profiling for inhibitors of Plasmodium falciparum proliferation (AID 504749); further: nearly all actives have a fitted effect of over 60% in size; further: potency means the concentration at half of the fitted maximal effect; conditions: P. falciparum in erythrocytes, SYBR Green DNA, 72 h
How it was run: (§1)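 Parasite proliferation within erythrocytes, 72 h exposure. Endpoint: SYBR Green I fluorescence after overnight lysis at room temperature. Controls: 0.29 uM artemisinin, DMSO.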

[5] = tested on: 3D7; experiment: as above; conditions: P. falciparum in erythrocytes, SYBR Green DNA, 72 h; series mostly up to 28.7 µM
How it was run: as §1

[6] = tested on: 7G8; experiment: as above; conditions: P. falciparum in erythrocytes, SYBR Green DNA, 72 h; series mostly up to 28.7 µM
How it was run: as §1

[7] = tested on: AA1029; experiment: as above; conditions: P. falciparum in erythrocytes, SYBR Green DNA, 72 h; series mostly up to 28.7 µM
How it was run: as §1

[8] = tested on: AS120; experiment: as above; conditions: P. falciparum in erythrocytes, SYBR Green DNA, 72 h; series mostly up to 28.7 µM
How it was run: as §1

[9] = tested on: ATS189; experiment: as above; conditions: P. falciparum in erythrocytes, SYBR Green DNA, 72 h; series mostly up to 28.7 µM
How it was run: as §1

[10] = tested on: ATS95; experiment: as above; conditions: P. falciparum in erythrocytes, SYBR Green DNA, 72 h; series mostly up to 28.7 µM
How it was run: as §1

[11] = tested on: C2A; experiment: as above; conditions: P. falciparum in erythrocytes, SYBR Green DNA, 72 h; series mostly up to 28.7 µM
How it was run: as §1

[12] = tested on: CP185; experiment: as above; conditions: P. falciparum in erythrocytes, SYBR Green DNA, 72 h; series mostly up to 28.7 µM
How it was run: as §1

[13] = tested on: CP191; experiment: as above; conditions: P. falciparum in erythrocytes, SYBR Green DNA, 72 h; series mostly up to 28.7 µM
How it was run: as §1

[14] = tested on: CP192; experiment: as above; conditions: P. falciparum in erythrocytes, SYBR Green DNA, 72 h; series mostly up to 28.7 µM
How it was run: as §1

[15] = tested on: CP194; experiment: as above; conditions: P. falciparum in erythrocytes, SYBR Green DNA, 72 h; series mostly up to 28.7 µM
How it was run: as §1

[16] = tested on: CP203; experiment: as above; conditions: P. falciparum in erythrocytes, SYBR Green DNA, 72 h; series mostly up to 28.7 µM
How it was run: as §1

[17] = tested on: CP211; experiment: as above; conditions: P. falciparum in erythrocytes, SYBR Green DNA, 72 h; series mostly up to 28.7 µM
How it was run: as §1

[18] = tested on: CP215; experiment: as above; conditions: P. falciparum in erythrocytes, SYBR Green DNA, 72 h; series mostly up to 28.7 µM
How it was run: as §1

[19] = tested on: CP217; experiment: as above; conditions: P. falciparum in erythrocytes, SYBR Green DNA, 72 h; series mostly up to 28.7 µM
How it was run: as §1

[20] = tested on: CP237; experiment: as above; conditions: P. falciparum in erythrocytes, SYBR Green DNA, 72 h; series mostly up to 28.7 µM
How it was run: as §1

[21] = tested on: CP238; experiment: as above; conditions: P. falciparum in erythrocytes, SYBR Green DNA, 72 h; series mostly up to 28.7 µM
How it was run: as §1

[22] = tested on: CP247; experiment: as above; conditions: P. falciparum in erythrocytes, SYBR Green DNA, 72 h; series mostly up to 28.7 µM
How it was run: as §1

[23] = tested on: CP252; experiment: as above; conditions: P. falciparum in erythrocytes, SYBR Green DNA, 72 h; series mostly up to 28.7 µM
How it was run: as §1

[24] = tested on: CP256; experiment: as above; conditions: P. falciparum in erythrocytes, SYBR Green DNA, 72 h; series mostly up to 28.7 µM
How it was run: as §1

[25] = tested on: CP260; experiment: as above; conditions: P. falciparum in erythrocytes, SYBR Green DNA, 72 h; series mostly up to 28.7 µM
How it was run: as §1

[26] = tested on: CP262; experiment: as above; conditions: P. falciparum in erythrocytes, SYBR Green DNA, 72 h; series mostly up to 28.7 µM
How it was run: as §1

[27] = tested on: CP265; experiment: as above; conditions: P. falciparum in erythrocytes, SYBR Green DNA, 72 h; series mostly up to 28.7 µM
How it was run: as §1

[28] = tested on: CP269; experiment: as above; conditions: P. falciparum in erythrocytes, SYBR Green DNA, 72 h; series mostly up to 28.7 µM
How it was run: as §1

[29] = tested on: CP286; experiment: as above; conditions: P. falciparum in erythrocytes, SYBR Green DNA, 72 h; series mostly up to 28.7 µM
How it was run: as §1

[30] = tested on: CP291; experiment: as above; conditions: P. falciparum in erythrocytes, SYBR Green DNA, 72 h; series mostly up to 28.7 µM
How it was run: as §1

[31] = tested on: CP297; experiment: as above; conditions: P. falciparum in erythrocytes, SYBR Green DNA, 72 h; series mostly up to 28.7 µM
How it was run: as §1

[32] = tested on: CP305; experiment: as above; conditions: P. falciparum in erythrocytes, SYBR Green DNA, 72 h; series mostly up to 28.7 µM
How it was run: as §1

[33] = tested on: CP315; experiment: as above; conditions: P. falciparum in erythrocytes, SYBR Green DNA, 72 h; series mostly up to 28.7 µM
How it was run: as §1

[34] = tested on: CP329; experiment: as above; conditions: P. falciparum in erythrocytes, SYBR Green DNA, 72 h; series mostly up to 28.7 µM
How it was run: as §1

[35] = tested on: CP335; experiment: as above; conditions: P. falciparum in erythrocytes, SYBR Green DNA, 72 h; series mostly up to 28.7 µM
How it was run: as §1

[36] = tested on: DFO2036; experiment: as above; conditions: P. falciparum in erythrocytes, SYBR Green DNA, 72 h; series mostly up to 28.7 µM
How it was run: as §1

[37] = tested on: DIV14; experiment: as above; conditions: P. falciparum in erythrocytes, SYBR Green DNA, 72 h; series mostly up to 28.7 µM
How it was run: as §1

[38] = tested on: DIV17; experiment: as above; conditions: P. falciparum in erythrocytes, SYBR Green DNA, 72 h; series mostly up to 28.7 µM
How it was run: as §1

[39] = tested on: DIV30; experiment: as above; conditions: P. falciparum in erythrocytes, SYBR Green DNA, 72 h; series mostly up to 28.7 µM
How it was run: as §1

[40] = tested on: Dd2; experiment: as above; conditions: P. falciparum in erythrocytes, SYBR Green DNA, 72 h; series mostly up to 28.7 µM
How it was run: as §1

[41] = tested on: ECU; experiment: as above; conditions: P. falciparum in erythrocytes, SYBR Green DNA, 72 h; series mostly up to 28.7 µM
How it was run: as §1

[42] = tested on: GB4; experiment: as above; conditions: P. falciparum in erythrocytes, SYBR Green DNA, 72 h; series mostly up to 28.7 µM
How it was run: as §1

[43] = tested on: HB3; experiment: as above; conditions: P. falciparum in erythrocytes, SYBR Green DNA, 72 h; series mostly up to 28.7 µM
How it was run: as §1

[44] = tested on: ICS; experiment: as above; conditions: P. falciparum in erythrocytes, SYBR Green DNA, 72 h; series mostly up to 28.7 µM
How it was run: as §1

[45] = tested on: JCK; experiment: as above; conditions: P. falciparum in erythrocytes, SYBR Green DNA, 72 h; series mostly up to 28.7 µM
How it was run: as §1

[46] = tested on: N140; experiment: as above; conditions: P. falciparum in erythrocytes, SYBR Green DNA, 72 h; series mostly up to 28.7 µM
How it was run: as §1

[47] = tested on: P93_24; experiment: as above; conditions: P. falciparum in erythrocytes, SYBR Green DNA, 72 h; series mostly up to 28.7 µM
How it was run: as §1

[48] = tested on: P94_40; experiment: as above; conditions: P. falciparum in erythrocytes, SYBR Green DNA, 72 h; series mostly up to 28.7 µM
How it was run: as §1

[49] = tested on: PAD; experiment: as above; conditions: P. falciparum in erythrocytes, SYBR Green DNA, 72 h; series mostly up to 28.7 µM
How it was run: as §1

[50] = tested on: PC15; experiment: as above; conditions: P. falciparum in erythrocytes, SYBR Green DNA, 72 h; series mostly up to 28.7 µM
How it was run: as §1

[51] = tested on: PC26; experiment: as above; conditions: P. falciparum in erythrocytes, SYBR Green DNA, 72 h; series mostly up to 28.7 µM
How it was run: as §1

[52] = tested on: SC27B; experiment: as above; conditions: P. falciparum in erythrocytes, SYBR Green DNA, 72 h; series mostly up to 28.7 µM
How it was run: as §1

[53] = tested on: TAB109; experiment: as above; conditions: P. falciparum in erythrocytes, SYBR Green DNA, 72 h; series mostly up to 28.7 µM
How it was run: as §1

[54] = tested on: TAB113; experiment: as above; conditions: P. falciparum in erythrocytes, SYBR Green DNA, 72 h; series mostly up to 28.7 µM
How it was run: as §1

[55] = tested on: TAB165; experiment: as above; conditions: P. falciparum in erythrocytes, SYBR Green DNA, 72 h; series mostly up to 28.7 µM
How it was run: as §1

[56] = tested on: W2; experiment: as above; conditions: P. falciparum in erythrocytes, SYBR Green DNA, 72 h; series mostly up to 28.7 µM
How it was run: as §1

Sequence of Glutathione peroxidase 1 (Homo sapiens) (P07203 whole entry, looked up): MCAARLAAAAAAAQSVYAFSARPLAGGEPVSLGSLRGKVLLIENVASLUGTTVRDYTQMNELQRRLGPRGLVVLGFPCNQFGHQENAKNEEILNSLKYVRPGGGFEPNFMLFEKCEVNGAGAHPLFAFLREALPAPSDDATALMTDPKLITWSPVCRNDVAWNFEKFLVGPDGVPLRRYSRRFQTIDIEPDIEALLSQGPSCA
Sequence of Luciferin 4-monooxygenase (Photinus pyralis) (P08659 whole entry, looked up): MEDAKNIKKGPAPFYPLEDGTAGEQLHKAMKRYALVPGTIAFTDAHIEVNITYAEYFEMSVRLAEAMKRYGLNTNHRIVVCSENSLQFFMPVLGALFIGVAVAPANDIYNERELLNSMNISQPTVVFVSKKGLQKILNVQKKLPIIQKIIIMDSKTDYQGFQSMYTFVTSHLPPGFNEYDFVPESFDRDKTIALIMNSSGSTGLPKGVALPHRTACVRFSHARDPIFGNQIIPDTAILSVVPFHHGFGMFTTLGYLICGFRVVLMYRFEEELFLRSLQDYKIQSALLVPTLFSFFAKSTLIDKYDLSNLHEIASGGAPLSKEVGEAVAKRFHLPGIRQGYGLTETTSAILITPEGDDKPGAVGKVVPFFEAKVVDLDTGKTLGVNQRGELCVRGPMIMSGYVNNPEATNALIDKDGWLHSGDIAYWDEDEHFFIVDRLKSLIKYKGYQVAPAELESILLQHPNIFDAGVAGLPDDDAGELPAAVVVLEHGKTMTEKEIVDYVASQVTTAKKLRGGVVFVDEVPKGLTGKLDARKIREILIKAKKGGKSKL
Sequence of ATP-dependent 6-phosphofructokinase (Trypanosoma brucei brucei) (O15648 whole entry, looked up): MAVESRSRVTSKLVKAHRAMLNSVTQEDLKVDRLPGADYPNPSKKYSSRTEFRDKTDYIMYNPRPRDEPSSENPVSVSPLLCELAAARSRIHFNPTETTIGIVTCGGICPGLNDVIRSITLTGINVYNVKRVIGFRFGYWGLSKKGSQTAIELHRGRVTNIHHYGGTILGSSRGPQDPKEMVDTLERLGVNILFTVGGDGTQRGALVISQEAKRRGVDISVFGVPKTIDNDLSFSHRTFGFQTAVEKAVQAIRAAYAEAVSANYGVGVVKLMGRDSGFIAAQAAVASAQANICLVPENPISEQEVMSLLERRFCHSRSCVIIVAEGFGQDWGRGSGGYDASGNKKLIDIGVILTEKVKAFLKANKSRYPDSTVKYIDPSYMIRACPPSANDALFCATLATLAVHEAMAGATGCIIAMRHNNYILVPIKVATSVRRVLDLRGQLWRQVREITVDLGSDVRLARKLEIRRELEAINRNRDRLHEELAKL

CC(=O)O[C@@]12CO[C@@H]1C[C@H](O)[C@@]1(C)C(=O)[C@H](O)C3=C(C)[C@@H](OC(=O)C(O)[C@@H](NC(=O)OC(C)(C)C)c4ccccc4)C[C@@](O)([C@@H](OC(=O)c4ccccc4)[C@H]21)C3(C)C (some centres not stated)
outcome [1]: inactive
Potency [2]: inactive
Potency [3]: inactive
Potency ([4]; parasite line A): 31.6 nM (active)
Potency ([4]; parasite line B): 28.2 nM (active)
Potency [5]: 25.1 nM (active)
Potency [6]: 398 nM (active)
Potency [7]: 44.7 nM (active)
Potency [8]: 28.2 nM (active)
Potency [9]: 35.5 nM (active)
Potency [10]: 35.5 nM (active)
Potency [11]: 31.6 nM (active)
Potency [12]: 25.1 nM (active)
Potency [13]: 28.2 nM (active)
Potency [14]: 26.9 nM (active)
Potency [15]: 67.5 nM (active)
Potency [16]: 53.6 nM (active)
Potency [17]: 42.6 nM (active)
Potency [18]: 67.5 nM (active)
Potency [19]: 44.7 nM (active)
Potency [20]: 17.8 nM (active)
Potency [21]: 28.2 nM (active)
Potency [22]: 39.8 nM (active)
Potency [23]: 17.8 nM (active)
Potency [24]: 31.6 nM (active)
Potency [25]: 25.1 nM (active)
Potency [26]: 33.8 nM (active)
Potency [27]: 79.4 nM (active)
Potency [28]: 42.6 nM (active)
Potency [29]: 17.8 nM (active)
Potency [30]: 37.9 nM (active)
Potency [31]: 95.3 nM (active)
Potency [32]: 42.6 nM (active)
Potency [33]: 33.8 nM (active)
Potency [34]: 33.8 nM (active)
Potency [35]: 21.3 nM (active)
Potency [36]: 22.4 nM (active)
Potency [37]: 1200 nM (active)
Potency [38]: 1350 nM (active)
Potency [39]: 53.6 nM (active)
Potency [40]: 10 nM (active)
Potency [41]: 63.1 nM (active)
Potency [42]: 30.1 nM (active)
Potency [43]: 79.4 nM (active)
Potency [44]: 112 nM (active)
Potency [45]: inactive
Potency [46]: 89.1 nM (active)
Potency [47]: 56.2 nM (active)
Potency [48]: 35.5 nM (active)
Potency [49]: 126 nM (active)
Potency [50]: 5620 nM (active)
Potency [51]: 37.9 nM (active)
Potency [52]: 199 nM (active)
Potency [53]: 31.6 nM (active)
Potency [54]: 31.6 nM (active)
Potency [55]: 141 nM (active)
Potency [56]: 15.1 nM (active)
